# Assay outcomes deposited in PubChem by National Center for Advancing Translational Sciences (NCATS).
# Only some compounds are listed: those with a hit (about 2.3% of all), similar ones and a draw of the others.
# FBPA coupling cs: counter-screen for Giardia aldolase inhibitors: coupling enzyme system. coupling enzyme system counterscreen, AmpLite Red fluorescence. 290,000 tested, 0.67% active. activity change, negative = inhibition, % at 58.2 µM, hits read low; in the data active = activity change below about -30%
#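 Activity here indicates interference with the coupling reaction, not aldolase inhibition. Compounds at 57.5 uM final met coupling enzymes for 10 min at RT; substrate and AmpLite Red detection followed, with a 525/598 nm fluorescence read after 20 min.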
# Tau fibril FP: tau fibrillization inhibition (FP). K18 P301L tau heparin fibrillization, Alexa594 FP, 6 h. Potency, µM (series often up to 57.7 µM), for inactives: top-dose activity, negative = inhibition, actives largely listed as inhibitors. 280,000 tested, 0.39% active; also: potency is read from the fitted curve at half-maximal effect; nearly all actives have a fitted effect of over 55% in size
#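 Human tau K18 […] P301L fragment, 15 uM unlabeled plus 0.24 uM Alexa 594-labeled tau (final), with compound and 20 uM heparin in 100 mM sodium acetate pH 7; 6 hr at 37 C, then Alexa 594 FP read.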
# Tau fluor cs: counter-screen for tau fibril formation inhibitors. tau K18 P301L Alexa594 fluorescence, heparin fibrillization. Potency, µM (top dose mostly 57.7 µM), for inactives: top-dose activity change, negative = decrease. 280,000 tested, 0.93% active. AID 1463; also: potency is read from the fitted curve at half-maximal effect; nearly all actives have a fitted effect of over 55% in size
#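 Human tau K18 P301L (15 uM unlabeled, 0.24 uM Alexa 594-labeled) in 100 mM sodium acetate pH 7 with 20 uM heparin, 6 hr at 37 C. ThT 30 uM added, 1 hr ambient; Alexa 594 FP and total fluorescence read at 555/632 nm.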
# Tau fibril ThT: blocks human tau fibril formation measured by thioflavin T | P10636 | recombinant tau K18 P301L (four-repeat tau fragment), heparin-induced fibrillization, ThT fluorescence | Potency, µM (titrated, usually from 57.4 µM), inactives show at the top dose activity, negative = inhibition, actives largely listed as inhibitors | 270,000 tested, 2.1% active | AID 1460; also: potency is read from the fitted curve at half-maximal effect; nearly all actives have a fitted effect of over 55% in size
#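 K18 P301L tau (15 uM + 0.24 uM Alexa 594-tagged), heparin 20 uM, NaOAc pH 7, 6 h 37 C; ThT 30 uM, 1 h RT, ex 450/em 510 nm.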
# USP1 inh: USP1/UAF1 (human) deubiquitinase inhibition | recombinant USP1/UAF1, Ub-Rhodamine cleavage fluorescence | Potency, µM (highest dose often 57.1 µM), for inactives: at the highest dose activity change, negative = inhibition, actives largely listed as inhibitors | 390,000 tested, 0.23% active | AID 743255; also: potency is read from the fitted curve at half-maximal effect; nearly all actives have a fitted effect of over 60% in size
# Target sequence (O94782 whole entry, looked up): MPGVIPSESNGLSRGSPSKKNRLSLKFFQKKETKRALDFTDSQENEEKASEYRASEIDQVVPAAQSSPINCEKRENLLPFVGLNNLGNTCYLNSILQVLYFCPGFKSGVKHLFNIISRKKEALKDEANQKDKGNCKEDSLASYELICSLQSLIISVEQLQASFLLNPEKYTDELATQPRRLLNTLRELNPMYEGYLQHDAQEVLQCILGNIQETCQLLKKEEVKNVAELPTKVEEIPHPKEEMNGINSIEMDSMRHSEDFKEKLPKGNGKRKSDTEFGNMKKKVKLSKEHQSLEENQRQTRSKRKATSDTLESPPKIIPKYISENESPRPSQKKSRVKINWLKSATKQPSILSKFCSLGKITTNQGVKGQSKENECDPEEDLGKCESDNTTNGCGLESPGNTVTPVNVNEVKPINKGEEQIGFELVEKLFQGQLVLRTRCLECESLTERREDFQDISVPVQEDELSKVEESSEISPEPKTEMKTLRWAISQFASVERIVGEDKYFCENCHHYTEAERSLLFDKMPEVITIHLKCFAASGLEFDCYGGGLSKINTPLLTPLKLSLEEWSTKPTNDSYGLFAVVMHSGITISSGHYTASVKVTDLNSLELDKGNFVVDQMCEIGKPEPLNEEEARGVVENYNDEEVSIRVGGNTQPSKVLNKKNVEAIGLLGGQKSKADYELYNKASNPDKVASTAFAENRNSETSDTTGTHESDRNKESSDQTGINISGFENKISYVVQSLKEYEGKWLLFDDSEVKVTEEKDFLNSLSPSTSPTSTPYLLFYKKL
#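 Step one: compound is pinned into 1nM USP1/UAF1 in HEPES pH 7.8 buffer with TCEP. Step two: 15 min room-temperature incubation. Step three: Ub-Rho (150nM final) starts cleavage, tracked by fluorescence over six one-minute reads.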
# Numbers without * were called inactive; ? = inconclusive; · = no result shown; ! = not active in a repeat; [ ] = remark or other dose. Unless noted, calls follow the shape of the dose curve; as a rule, active = well fitted curve in the direction sought with a large enough effect; inconclusive = small, poorly fitted or top-dose-only effect, or another doubt; inactive = no such curve, though single readings can be large; an effect the other way counts as inactive or inconclusive. % is scaled to controls: 0 for no effect and ±100 for the full control effect.
SMILES,FBPA coupling cs,Tau fibril FP,Tau fluor cs,Tau fibril ThT,USP1 inh
CC/C(C)=N\Nc1nc(-c2cc3cc(OC)ccc3oc2=O)cs1,-1,?,18µM*[quencher],22µM*,-28%
Cn1cc(/C=C2/SC(=O)N(c3ccccc3)C2=O)c2ccccc21,-4,5%,-17%,6%,-17%
Cc1oc2c(c1C(=O)c1ccccc1)C(=O)C(=O)c1ccccc1-2,-78*,?,-22%,7.9µM*,13µM*
COCCN1C=C2C(=O)C(C)(OC(=O)CCc3ccccc3)C(=O)C=C2C=C1c1ccc(C#N)cc1 (stereo not drawn),-9,-3%[11.6 µM],-9%[11.6 µM],?,-35%
CCOc1ccc(CCNC(=O)Cn2c(C)c3cnn(-c4ccccc4)c(=O)c3c2C)cc1,·,3%,-8%,-3%,-15%
Oc1c(Br)cc(Br)cc1CNc1ccc(F)cc1,-33*,1%,?,?,-32%
CC(=O)Nc1ccc(S(=O)(=O)Nc2nnc(CC(C)(C)C)s2)cc1,0,18%,-33%,4µM*,-16%
Cc1ccc(NC(=S)NNC(=O)c2ccc(N3CCOCC3)c([N+](=O)[O-])c2)cc1Cl,5,?,?,11µM*,-13%
CCC(=O)N/N=C/c1ccc(-c2ccc([N+](=O)[O-])cc2)o1,3,2%,-28%,7.9µM*,-18%
CC(=O)N1CCN(c2ccc(NC(=O)c3cccc(C)c3)cc2)CC1,-2,·,·,·,-2%
Cc1ccc(S(=O)(=O)NC2=C(N3CCN(c4ccccc4F)CC3)C(=O)c3ccccc3C2=O)cc1,-27,4%,?,16µM*,-18%
O=[N+]([O-])c1cccc(NN=Nc2ccccc2)c1,-3,·,·,·,-15%
CCOC(=O)c1ccc(NS(=O)(=O)c2cc(-c3onc(C)c3C)ccc2C)cc1,·,?,-22%,16%,-2%
Oc1ccc2ccccc2c1CNc1ccccc1,·,·,·,·,-5%
CCOC(=O)C1=C(C)N(c2ccc(C)cc2)C(=O)/C1=C\c1cccs1,-1,-18%,-25%,16µM*,-8%
COc1ccc(OC)c(C2C(C#N)=C(N)Oc3c2c(C)nn3-c2cccc(Cl)c2)c1 (stereo not drawn),2,-1%,?,13µM*,-4%
CSc1nc(O)c(/C=C2\C=Nc3ccccc32)[nH]1,-1,7%,-5%,1%,-11%
COc1ccccc1S(=O)(=O)N(C)C[C@H]1OCc2cn(nn2)CCCC(=O)N([C@H](C)CO)C[C@@H]1C,·,·,·,·,-25%
O=C(Nc1cccc(-c2csc(Nc3ccccc3)n2)c1)c1ccccc1,0,2%,13µM*[quencher],?,-24%
COc1ccc(-c2cc(C(F)(F)F)nc(SCCC(=O)Nc3cccc(O)c3)n2)cc1,·,14µM*,?,2%,-21%
O=C(Nc1cccc(F)c1)c1ccc2c(c1)N(Cc1ccccc1)C(=O)c1ccccc1S2(=O)=O,·,14µM*,?,5%,-23%
COC1=C(OC)C(=O)C(CCCCCCCCCCO)=C(C)C1=O,-65*,-9%,?,?,·
CSc1nc(NCCOCCO)c2sc3nc(-c4ccco4)c4c(c3c2n1)CCC4,2,-8%,-8%,?,-20%
O=C(Nc1nnc(CC2=CCCCC2)s1)Nc1ccccc1F,1,-16%,-21%,-2%,-1%
CCN1/C(=C/c2ccc3ccccc3[n+]2CCCS(=O)(=O)[O-])C=Cc2cc(C)ccc21,4,·,·,·,-15%
SMILES,FBPA coupling cs,Tau fibril FP,Tau fluor cs,Tau fibril ThT,USP1 inh
Cc1cc(SCC(=O)N/N=C/c2ccccc2C(=O)O)c(C)cc1Br,19,·,·,·,-8%
O=C(O)CCN1C(=O)/C(=C/c2cn(-c3ccccc3)nc2-c2cccs2)SC1=S,-1,-3%[2.34 µM],-1%[2.34 µM],4%,?
CCCC(=O)Nc1ccc(-c2csc(N/N=C\c3ccncc3)n2)cc1,-3,?,16µM*[quencher],·,-17%
CC1=C(C)/C(=N\OS(=O)(=O)c2ccc(C)cc2)C=CC1=O,-85*,16µM*,?,10µM*,-5%
O=[N+]([O-])c1ccc(/C=N/Nc2nc(-c3ccccc3)c3cc(Br)ccc3n2)o1,12,2%,-25%,2.8µM*,-9%
COc1ccc(OC)c(NC(=O)c2c(NCc3ccc(C)o3)sc3c2CCCCC3)c1,·,?,?,25µM*,5%
COc1ccc(OC)c(NS(=O)(=O)c2ccc3[nH]c4c(c3c2)CCCCC4)c1,·,3%,11µM*[quencher],-2%,-21%
COCCCNC(=O)c1ccc(-n2c(-c3ccccc3)cc3c2CCCCC3)cc1,·,18µM*,?,-5%,-16%
COc1ccc(NC(=O)CCS(=O)(=O)c2ccc3c(c2)CCN3C(C)=O)cc1,·,·,·,·,-20%
O=C(CSC1=NCCS1)NC(c1ccccc1)c1ccccc1,2,?,-10%,16µM*,-14%
C/C(=C\C(=O)c1cccnc1)Nc1ccc(O)cc1,-21,-1%,-17%,?,-9%
COc1cc(-c2nc3ncccn3c2Nc2ccc(C)cc2C)ccc1O,·,6%,?,?,-24%
COc1cccc(Nc2nc(-c3ccc(O)cc3)cs2)c1,-3,8%,14µM*[quencher],11µM*,-7%
CCC1=C/C(=C/N(C)c2ccccc2)C(=O)S1,-1,?,?,25µM*,-16%
COCCNC(=S)Nc1ccc2nsnc2c1,-43*,-8%,-8%,-12%,-12%
COc1cc(Nc2ccccn2)cc(C(=O)Nc2cccc(C(F)(F)F)c2)c1,1,-13%,14µM*[quencher],-17%,-23%
Cc1cccc(-n2ncc3c(Nc4ccc(Oc5ccc(Cl)cc5)cc4)ncnc32)c1,·,13µM*,4µM*[quencher],8%,?
COc1ccc(NC(=O)Cn2nc(SC)c(S(=O)(=O)c3ccc(C)cc3)c2N)cc1OC,·,-13%,-28%,-4%,-26%
CC(C)CN1C2CCCC1CC(NC(=O)c1ccc([N+](=O)[O-])cc1)C2 (stereo not drawn),-1,·,·,·,-17%
O=C(CS(=O)(=O)c1cccc2nsnc12)NCc1ccc(Cl)cc1,·,1%,-1%,1%,-25%
COc1cc2c(cc1NC(=S)Nc1cccc(C(F)(F)F)c1)oc1ccccc12,-4,?,13µM*[quencher],?,?
